# About 410 targets per protein were measured; listed, in parts, are those with the strongest signals and a random draw of the rest.
# Columns and labels:
# Assay in all cases: glycan array binding signal (z-score within array); higher = stronger binding
# Settings in all cases: glycan notation: IUPAC condensed, linker removed
# [1] = target: Fuc(a1-2)Gal(b1-3)GalNAc(a1-3)[Fuc(a1-2)]Gal(b1-4)Glc
# Outline: (§1)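 From the Consortium for Functional Glycomics database, 3228 arrays were curated, keeping only those whose protein sequence was available. Binding is given as a within-array Z-score averaged across arrays sharing a protein sequence and across linkers. Negative Z-scores can be read as non-binding.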
# [2] = target: Fuc(a1-2)Gal(b1-3)GlcNAc(b1-3)GalNAc
# Outline: as §1
# [3] = target: Fuc(a1-2)Gal(b1-3)[Fuc(a1-4)]GlcNAc(b1-2)Man(a1-3)[Fuc(a1-2)Gal(b1-3)[Fuc(a1-4)]GlcNAc(b1-2)Man(a1-3)]Man(b1-4)GlcNAc(b1-4)GlcNAc
# Outline: as §1
# [4] = target: Fuc(a1-2)Gal6S(b1-3)GlcNAc6S
# Outline: as §1
# [5] = target: Fuc(a1-2)[Gal(a1-3)]Gal(b1-4)Glc
# Outline: as §1
# [6] = target: Fuc(a1-2)[Gal(a1-3)]Gal(b1-4)GlcNAc(b1-2)Man(a1-3)[Fuc(a1-2)[Gal(a1-3)]Gal(b1-4)GlcNAc(b1-2)Man(a1-6)]Man(b1-4)GlcNAc(b1-4)[Fuc(a1-6)]GlcNAc
# Outline: as §1
# [7] = target: Fuc(a1-2)[Gal(a1-3)]Gal(b1-4)GlcNAc(b1-3)[Fuc(a1-2)[Gal(a1-3)]Gal(b1-4)GlcNAc(b1-6)]GalNAc
# Outline: as §1
# [8] = target: Fuc(a1-2)[Gal(a1-3)]Gal(b1-4)[Fuc(a1-3)]GlcNAc(b1-3)GalNAc
# Outline: as §1
# [9] = target: Fuc(a1-2)[GalNAc(a1-3)]Gal(b1-3)GalNAc(a1-3)[Fuc(a1-2)]Gal(b1-4)GlcNAc
# Outline: as §1
# [10] = target: Fuc(a1-2)[GalNAc(a1-3)]Gal(b1-3)GlcNAc(b1-2)Man(a1-3)[Fuc(a1-2)[GalNAc(a1-3)]Gal(b1-3)GlcNAc(b1-2)Man(a1-6)]Man(b1-4)GlcNAc(b1-4)GlcNAc
# Outline: as §1
# [11] = target: Fuc(a1-2)[GalNAc(a1-3)]Gal(b1-4)[Fuc(a1-3)]GlcNAc(b1-3)GalNAc
# Outline: as §1
# [12] = target: Fuc(a1-3)[Gal(b1-4)]Glc6S
# Outline: as §1
# [13] = target: Fuc(a1-3)[Gal3S(b1-4)]Glc
# Outline: as §1
# [14] = target: Fuc(b1-3)GlcNAc
# Outline: as §1
# [15] = target: Gal(a1-4)Gal(b1-4)GlcNAc(b1-3)Gal(b1-4)Glc
# Outline: as §1
# [16] = target: Gal(b1-3)GlcNAc(b1-2)Man(a1-3)[Gal(b1-3)GlcNAc(b1-2)Man(a1-6)]Man(b1-4)GlcNAc(b1-4)GlcNAc
# Outline: as §1
# [17] = target: Gal(b1-3)[Fuc(a1-4)]GlcNAc(b1-2)Man
# Outline: as §1
# [18] = target: Gal(b1-4)GlcNAc(b1-2)Man(a1-3)[Gal(b1-4)GlcNAc(b1-2)Man(a1-6)][GlcNAc(b1-4)]Man(b1-4)GlcNAc(b1-4)[Fuc(a1-6)]GlcNAc
# Outline: as §1
# [19] = target: Gal3S(b1-4)[Fuc(a1-3)]GlcNAc6S
# Outline: as §1
# [20] = target: Gal3S6S(b1-4)GlcNAc
# Outline: as §1
# [21] = target: Gal3S6S(b1-4)GlcNAc6S
# Outline: as §1
# [22] = target: Gal4S(b1-4)GlcNAc
# Outline: as §1
# [23] = target: Gal6S(b1-4)GlcNAc6S
# Outline: as §1
# [24] = target: GalNAc(a1-3)Gal
# Outline: as §1
# [25] = target: GalNAc(b1-4)GlcNAc(b1-3)GalNAc(b1-4)GlcNAc
# Outline: as §1
# [26] = target: GalNAc4S6S(b1-4)GlcNAc
# Outline: as §1
# [27] = target: GlcNAc(b1-2)Gal(b1-3)GalNAc
# Outline: as §1
# [28] = target: GlcNAc(b1-3)Fuc
# Outline: as §1
# [29] = target: GlcNAc(b1-3)Gal(b1-4)GlcNAc(b1-2)Man(a1-3)[GlcNAc(b1-3)Gal(b1-4)GlcNAc(b1-2)Man(a1-6)]Man(b1-4)GlcNAc(b1-4)GlcNAc
# Outline: as §1
# [30] = target: GlcNAc(b1-3)Gal(b1-4)GlcNAc(b1-3)Gal(b1-4)GlcNAc(b1-2)[GlcNAc(b1-3)Gal(b1-4)GlcNAc(b1-3)Gal(b1-4)GlcNAc(b1-6)]Man(a1-6)[GlcNAc(b1-3)Gal(b1-4)GlcNAc(b1-3)Gal(b1-4)GlcNAc(b1-2)Man(a1-3)]Man(b1-4)GlcNAc(b1-4)[Fuc(a1-6)]GlcNAc
# Outline: as §1
# [31] = target: GlcNAc(b1-3)Gal(b1-4)GlcNAc(b1-3)Gal(b1-4)GlcNAc(b1-3)GalNAc
# Outline: as §1
# [32] = target: GlcNAc(b1-3)Gal(b1-4)GlcNAc(b1-6)[GlcNAc(b1-3)Gal(b1-3)]GalNAc
# Outline: as §1
# [33] = target: GlcNAc6S(b1-3)Gal(b1-4)GlcNAc
# Outline: as §1
# [34] = target: Man(a1-2)Man(a1-3)Man
# Outline: as §1
# [35] = target: Neu5Ac(a2-3)Gal(b1-4)GlcNAc(b1-2)Man
# Outline: as §1
# [36] = target: Neu5Ac(a2-3)Gal(b1-4)GlcNAc(b1-6)[Gal(b1-3)]GalNAc
# Outline: as §1
# [37] = target: Neu5Ac(a2-3)Gal(b1-4)[Fuc(a1-3)]GlcNAc(b1-3)Gal(b1-4)[Fuc(a1-3)]GlcNAc(b1-3)Gal(b1-4)[Fuc(a1-3)]GlcNAc
# Outline: as §1
# [38] = target: Neu5Ac(a2-3)[GalNAc(b1-4)]Gal(b1-4)Glc
# Outline: as §1
# [39] = target: Neu5Ac(a2-6)Gal(b1-4)GlcNAc(b1-2)Man(a1-3)[GlcNAc(b1-2)Man(a1-6)]Man(b1-4)GlcNAc(b1-4)GlcNAc
# Outline: as §1
# [40] = target: Neu5Ac(a2-6)Gal(b1-4)GlcNAc(b1-2)Man(a1-6)Man(b1-4)GlcNAc(b1-4)GlcNAc
# Outline: as §1
# [41] = target: Neu5Ac(a2-6)Gal(b1-4)GlcNAc(b1-2)Man(a1-6)[Man(a1-3)]Man(b1-4)GlcNAc(b1-4)GlcNAc
# Outline: as §1
# [42] = target: Neu5Ac(a2-6)Gal(b1-4)GlcNAc(b1-6)[Gal(b1-3)GlcNAc(b1-3)]Gal(b1-4)Glc
# Outline: as §1
# [43] = target: Neu5Ac(a2-6)GlcNAc(b1-4)GlcNAc
# Outline: as §1
# [44] = target: Neu5Ac(a2-8)Neu5Ac(a2-3)[GalNAc(b1-4)]Gal(b1-4)Glc
# Outline: as §1
# [45] = target: Neu5Ac9Ac(a2-6)Gal(b1-4)GlcNAc
# Outline: as §1
binder,measurement,setting,value
Wzz (Escherichia coli) (protein) MRTWKFPSVRVMMRVENNNVSGQNHDPEQIDLIDLLVQLWRGKMTIIISVIVAIVLAIGYLAVAKEKWTSTAIITQPDVGQIAGYNNAMNVIYGQAAPKVSDLQETLIGRFSSAFSALAETLDNQEEPEKLTIEPSVKNQQLPLTVSYVGQTAEGAQMKLAQYIQQVDDKVNQELEKDLKDNIALGRKNLQDSLRTQEVVAQEQKDLRIRQIQEALQYANQAQVTKPQIQQTGEDITQDTLFLLGSEALESMIKHEATRPLVFSSNYYQTRQNLLDIDNLDVDKLDIHAYLYVMKPTLPIRRDSPKKAITLILAVLLGGMVGAGIVLGRNALRNYNAK,glycan array binding signal (z-score),[1],0.119
same,glycan array binding signal (z-score),[2],-0.55
same,glycan array binding signal (z-score),[3],0.002
same,glycan array binding signal (z-score),[4],2.91
same,glycan array binding signal (z-score),[5],0.055
same,glycan array binding signal (z-score),[6],-0.233
same,glycan array binding signal (z-score),[7],0.857
same,glycan array binding signal (z-score),[8],1.59
same,glycan array binding signal (z-score),[9],1.11
same,glycan array binding signal (z-score),[10],-0.965
same,glycan array binding signal (z-score),[11],0.633
same,glycan array binding signal (z-score),[12],1.46
same,glycan array binding signal (z-score),[13],-0.538
same,glycan array binding signal (z-score),[14],0.034
same,glycan array binding signal (z-score),[15],0.032
same,glycan array binding signal (z-score),[16],1.41
same,glycan array binding signal (z-score),[17],2.68
same,glycan array binding signal (z-score),[18],-0.511
same,glycan array binding signal (z-score),[19],2.08
same,glycan array binding signal (z-score),[20],0.861
same,glycan array binding signal (z-score),[21],16.9
same,glycan array binding signal (z-score),[22],-0.728
same,glycan array binding signal (z-score),[23],4.99
same,glycan array binding signal (z-score),[24],-0.563
same,glycan array binding signal (z-score),[25],-0.667
same,glycan array binding signal (z-score),[26],5.1
same,glycan array binding signal (z-score),[27],-0.1
same,glycan array binding signal (z-score),[28],0.1
same,glycan array binding signal (z-score),[29],-0.684
same,glycan array binding signal (z-score),[30],-0.222
same,glycan array binding signal (z-score),[31],0.801
same,glycan array binding signal (z-score),[32],-0.084
same,glycan array binding signal (z-score),[33],0.081
same,glycan array binding signal (z-score),[34],-0.72
same,glycan array binding signal (z-score),[35],2.37
same,glycan array binding signal (z-score),[36],-0.035
same,glycan array binding signal (z-score),[37],-1.71
same,glycan array binding signal (z-score),[38],-0.397
same,glycan array binding signal (z-score),[39],1.21
same,glycan array binding signal (z-score),[40],2.29
same,glycan array binding signal (z-score),[41],1.66
same,glycan array binding signal (z-score),[42],-0.436
same,glycan array binding signal (z-score),[43],0.29
same,glycan array binding signal (z-score),[44],1.61
same,glycan array binding signal (z-score),[45],-0.542

# Reference: the supplement of paper PMC8728848
